APEX1 inh: qHTS Assay for Inhibitors of the Human Apurinic/apyrimidinic Endonuclease 1 (APE1); DNA repair nuclease/redox regulator APEX1 (Homo sapiens), P27695; recombinant APE1, TAMRA/BHQ-2 abasic DNA cleavage fluorescence; Potency, µM (highest dose often 65.8 µM), without a hit: at the top dose activity change, negative = inhibition, actives largely listed as inhibitors; 0.35% of 350,000 active; AID 2517, 2012;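 further: plate controls were vehicle for no effect and reference inhibitor for full effect; nearly all actives have a fitted effect of over 55% in size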
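Activity was derived from the fluorescence gain between first and third kinetic reads (60 s intervals, ex 525/em 598 nm) after 50 nM THF-abasic TAMRA/BHQ-2 duplex was added to 0.75 nM APE1 preincubated 15 min with compound.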
BLM helicase inh: qHTS Assay for Inhibitors of Bloom's syndrome helicase (BLM); Potency, µM (doses to about 56.1 µM), inactives show top-dose activity change, negative = inhibition, hits mostly inhibitors; recombinant BLM DNA unwinding, fluorescence dequenching; 0.2% of 350,000 active; RecQ-like DNA helicase BLM (Homo sapiens), P54132; AID 2528, 2010;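 further: plate controls were vehicle for no effect and no enzyme for full effect; nearly all actives have a fitted effect of over 35% in size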
TDP1 block: qHTS Assay for Inhibitors of Tyrosyl-DNA Phosphodiesterase (TDP1); Tyrosyl-DNA phosphodiesterase 1 (Homo sapiens), Q9NUW8; recombinant TDP1, AlphaScreen DNA substrate cleavage; Potency, µM (titrated, usually from 130 µM), without a hit: at the top dose activity change, negative = inhibition, usual class: inhibitors; 0.28% of 350,000 active; AID 485290, 2010; further: nearly all actives have a fitted effect of over 40% in size
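AlphaScreen read-out: signal falls as enzyme removes the 3' tyrosine-FITC from a 5'-biotinylated DNA oligo (15 nM, 5 min, RT). Enzyme was E. coli-made recombinant Tdp1 at 1 nM, exposed to compound for 15 min beforehand; beads 10 ug/ml, 10 min.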
RECQ1 helicase: qHTS Assay for Inhibitors of RecQ-Like Dna Helicase 1 (RECQ1); ATP-dependent DNA helicase Q1 (Homo sapiens), P46063; RECQ1 DNA unwinding, red fluorescence kinetic read; Potency, µM (highest dose often 57.3 µM), inactives show top-dose activity, negative = inhibition, most hits filed as inhibitors; 0.54% of 240,000 active; AID 2549, 2010;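 further: plate controls were vehicle for no effect and no enzyme for full effect; nearly all actives have a fitted effect of over 30% in size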
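50 nM RECQ1T1 preincubated 15 min with compound in Tris pH 8.0 buffer with MgCl2, DTT, Tween-20 and 2.5 ug/ml poly(dI-dC); started with 200 nM TAMRA/BHQ-2 forked duplex and 2 mM ATP. Unwinding read as fluorescence (525/598 nm), two reads 2 h apart.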
FEN1 inhibitor: qHTS Assay for the Inhibitors of Human Flap endonuclease 1 (FEN1). AID 588795, 2011. P39748. 0.35% of 390,000 active. Recombinant FEN1 flap cleavage, fluorescence, 15 min. Potency, µM (series often up to 114 µM), for inactives: at the top dose activity change, negative = inhibition, most hits filed as inhibitors; further: nearly all actives have a fitted effect of over 65% in size
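Compounds are tested as a concentration series against 10 nM FEN1; after a 15 min room-temperature preincubation, 50 nM substrate starts cleavage, with plate reads at 0 and 15 min. Normalized responses are fitted by a Hill equation.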
Numbers without * were called inactive; i = inactive; ? = inconclusive; · = not tested or not shown; ! = not active in a repeat; [ ] = dose if it differs, or a comment. Sampled rows, rich in hits. Any-hit rate of the full collection: about 0.92%. The call rests on the fitted dose curve; in most records, active means well fitted curve in the direction sought with a large enough effect; inconclusive means small, poorly fitted or top-dose-only effect, or another doubt; inactive means no such curve, though single readings can be large; an effect the other way counts as inactive or inconclusive. Unless noted, on the % scale 0 is the no-effect control and ±100 the full control effect; potency means the concentration at half of the fitted maximal effect.

SMILES	APEX1 inh	BLM helicase inh	TDP1 block	RECQ1 helicase	FEN1 inhibitor
Cc1noc(NS(=O)(=O)c2ccc(NC(=O)c3ccc(N4C(=O)c5ccccc5C4=O)cc3)cc2)c1C	?	-15%	50µM*	-6%	-22%
O=C(Nc1ccc2nc(SCC(=O)N3CCOCC3)sc2c1)c1cccc(Cl)c1	·	-7%	-1%	·	-4%
COc1ccc(C2C3C=CCC(c4cccc(/C=C/c5ccccc5)c4)C3C(=O)N2Cc2ccccc2)cc1Cl (configuration not stated)	-4%	-4%	12%	-8%	-4%
COC(=O)CC1=COC2OCC3=CC[C@@H]1C32 (some centres not stated)	?	0%[12.4 µM]	9%[21 µM]	11%[11.5 µM]	·
S=c1[nH]nc(COc2ccccc2)n1/N=C/C=C/c1ccco1	?	-24%	·	32µM*	-34%
CC[n+]1ccc(C[n+]2ccccc2)c2ccccc21	-1%	-5%	22µM*	3%	-8%
OC[C@@H]1[C@@H](c2ccccc2)C(c2cccc(Cl)c2)=NN1c1ccccc1	-13%	-11%[75.6 µM]	25µM*	32µM*	-18%
COc1ccc(C2C=C(c3ccc(Cl)cc3)Nc3nc(-c4ccc(Cl)cc4)nn32)cc1 (configuration not stated)	·	-14%	·	·	6%
O=C(Cc1cccs1)N/N=C/C=C/c1ccco1	16%	25µM*	0%	1%	-18%
COc1ccc(NC(=O)/C=C/c2cccc(F)c2)cn1	-1%	1%	0%	-10%	-3%
COC(=O)C1=C(C)NC(C)=C(C(=O)OCCNCc2ccccc2)C1c1cccc([N+](=O)[O-])c1 (configuration not stated)	-10%	-13%	22%	i	·
CCn1cc(C(=O)O)c(=O)c2cc(F)c(N3CCN(C(=S)NC(=O)c4cc(OC)cc(OC)c4)CC3)cc21	-12%	3%	45µM*	·	22%
O=C1N/C(=C\c2ccc(O)cc2)C(=O)c2ccccc21	?	32µM*	10%	i	-15%
CCc1ccc(NC(=O)CC2C(=O)N(c3ccc(F)cc3)C(=O)N2Cc2ccc(F)cc2)cc1 (configuration not stated)	·	-3%	0%	·	-5%
O=C1/C(=C/c2ccc(Br)cc2)Oc2cc(O)ccc21	-1%	-7%	·	·	0%
Cn1c(-c2ccc(C#N)cc2)c(C#Cc2ccccc2)c2ccccc21	·	·	·	·	-11%
COc1ccc(C2C3=C(N=CN(CCN4CCOCC4)C3N)Oc3ccccc32)cc1OC (configuration not stated)	·	·	3%	·	·
CCCC(=O)N1CCN(c2nc3ccc(Br)cc3s2)CC1	3%	-2%	0%	·	25µM*
Cc1ccc2c(c1)-c1nc(-c3ccc4c(c3)NC(=O)CO4)cc(-c3ccc(Cl)cc3)c1CO2	·	-4%	2%	·	19%
O=C(/C=C/c1ccco1)N1CCN(S(=O)(=O)c2ccccc2)CC1	?	·	10µM*	·	11%
Cc1cc(N/N=C/c2ccccc2Br)nc2ccccc12	2%	-2%	6%	-4%	-16%
C=CCn1c(=O)/c(=C\c2ccccn2)s/c1=C(/C#N)C(=O)NCC1CCCO1 (configuration not stated)	0%	-12%	6%	-6%	5%
CCOc1ccc(S(=O)(=O)NCCc2csc(-c3ccc(Cl)cc3)n2)cc1	·	-6%	2%	·	-20%
CO[C@H]1COC(=O)C/C=C\[C@H](C)COC(=O)[C@@H](C)NC(=O)C/C=C\[C@@H]1C	13%[12.4 µM]	1%[12.4 µM]	6%[21 µM]	17%[11.5 µM]	·
Nc1c(S(=O)(=O)O)cc(NC(=O)c2ccccc2)c2c1C(=O)c1ccccc1C2=O	21µM*	?	·	·	?
SMILES	APEX1 inh	BLM helicase inh	TDP1 block	RECQ1 helicase	FEN1 inhibitor
COc1ccc(OC)c(/C=C/c2ccc3ccccc3[n+]2C)c1	·	·	·	·	45µM*
Cc1cc(=O)oc2cc(OCC(=O)N/N=C/c3ccccc3[N+](=O)[O-])ccc12	-3%	?	56µM*	-2%	?
CCCCCCCCCC[n+]1cccc2c3ccccc3ccc21	18%	5%	6%	1%	3%
O=c1c(-c2cc(-c3ccc(F)cc3)nc3c2COc2ccc(Cl)cc2-3)coc2ccc(F)cc12	·	-3%	7%	·	-4%
Cn1nc(-c2ccccn2)nc2c(=O)n(C)c(=O)nc1-2	?	1µM*	-1%	4.5µM*	-5%
CCC(CC)c1nn2c(=O)cc(COc3ccc(NC(=O)c4ccc(C)cc4)cc3)nc2s1	·	-5%	4%	·	16%
Cc1ccc(/C=N/NC(=O)Cc2ccc(Cl)cc2)c(O)c1	?	-18%	50µM*	·	-1%
Cc1nn(C(=O)c2ccccc2F)c(C)c1S(=O)(=O)N1CCOCC1	·	3%	7%	·	-6%
O=C(CCC1N=C2c3ccccc3N=C(SCc3cccc(F)c3)N2C1=O)NCc1ccc(F)cc1 (configuration not stated)	·	-2%	0%	·	-22%
COc1cc2c(NC3CCN(C)CC3)nc(N3CCCN(C)CC3)nc2cc1OCCOCCN(C)C	·	·	·	·	28µM*
Oc1ccc(/C=N/Nc2ccnc3cc(Cl)ccc23)c(O)c1O	-10%	-26%	12%	·	45µM*
CC(C)(C)OC(=O)NCC(=O)NNC(=O)c1nc2ccccc2[nH]1	·	·	1%	·	·
COc1ccc(S(=O)(=O)n2nc(OC(C)=O)cc2N)cc1	1%	0%	3%	-10%	45µM*
O=C(O)C1OC(Oc2c(-c3ccc(O)c(O)c3)oc3cc(O)cc(O)c3c2=O)C(O)C(O)C1O (configuration not stated)	7.1µM*	1%	-14%	-21%	11µM*
CCCCCCCCCCCCCCOc1ccc(C(=O)O)o1	25µM*	-24%	40µM*	-5%	·
CC(Cc1c[nH]c2ccccc12)C(=O)O (configuration not stated)	?	-7%	-4%	35µM*	14%
COc1ccccc1-c1nn(CCC(=O)Nc2cccc(C(C)=O)c2)c2nc(C)cc(C)c12	·	0%	8%	·	?
O=C(C[N+]12CN3CN(CN(C3)C1)C2)c1ccc(Br)cc1	·	·	·	·	3%
COc1cc(/C=C/C(=O)OCC(=O)Nc2ccc(Cl)cn2)ccc1O	?	·	28µM*	·	11%
CNc1c(NC(=O)C2CCC(C)CC2)c(=O)oc2ccccc12 (configuration not stated)	-10%	-5%	79µM*	·	10%
CC(C)(c1cc(Br)c(OCC(Br)CBr)c(Br)c1)c1cc(Br)c(OCC(Br)CBr)c(Br)c1 (configuration not stated)	0%	·	13%	-15%	·
CN(c1ccccc1)c1nc(C#N)nc(N2CCOCC2)n1	·	·	1%	·	6%

Assay outcomes (PubChem)
